Out of some 5,500 compounds screened, about 2,000 (36%) were called active. About 18% were inconclusive and are not listed. Rule as the data show it: active = normalized growth mostly below about 0.91 (no sharp cut-off); inconclusive = no clear call, values can overlap the other calls; inactive = mostly above about 0.92. This is one part of the list.
Test: chemical genetic growth profiling, strain panel (AID 1159580);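 also: tested at 20 µM; growth read once vehicle control cultures reached saturation at 30 °C; 1 = growth at the plate median or of vehicle wells; lower values mean less growth of the strain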
Details: S. cerevisiae deletion strains, growth OD

Measured: normalized growth

O=C(/C=C/c1ccccc1)c1ccc(O)cc1O
active: locus YAL021C, strain ccr4, stronger effect = lower value 0.0748 | locus YAL026C, strain drs2, stronger effect = lower value 0.0615 | locus YAL030W, strain snc1, stronger effect = lower value 0.0587 | locus YBL061C, strain skt5, stronger effect = lower value 0.066 | locus YBR009C, strain hhf1, stronger effect = lower value 0.0651 | locus YBR023C, strain chs3, stronger effect = lower value 0.0637 | locus YBR171W, strain sec66, stronger effect = lower value 0.0801 | locus YBR231C, strain swc5, stronger effect = lower value 0.062 | locus YBR279W, strain paf1, stronger effect = lower value 0.0608 | locus YCL011C, strain gbp2, stronger effect = lower value 0.0582 | locus YCL016C, strain dcc1, stronger effect = lower value 0.0631 | locus YCL061C, strain MRC1, stronger effect = lower value 0.0667 | locus YCL069W, strain vba3, stronger effect = lower value 0.0608 | locus YCR088W, strain abp1, stronger effect = lower value 0.0623 | locus YDL005C, strain med2, stronger effect = lower value 0.0755 | locus YDL040C, strain nat1, stronger effect = lower value 0.0609 | locus YDR001C, strain nth1, stronger effect = lower value 0.0596 | locus YDR069C, strain doa4, stronger effect = lower value 0.0834 | locus YDR137W, strain rgp1, stronger effect = lower value 0.0879 | locus YDR159W, strain sac3, stronger effect = lower value 0.0941 | locus YDR195W, strain ref2 0.114 | locus YDR297W, strain sur2, stronger effect = lower value 0.0595 | locus YDR334W, strain swr1, stronger effect = lower value 0.0664 | locus YDR335W, strain msn5, stronger effect = lower value 0.0605 | locus YDR392W, strain spt3, stronger effect = lower value 0.0975 | locus YEL003W, strain gim4, stronger effect = lower value 0.0559 | locus YEL037C, strain rad23, stronger effect = lower value 0.059 | locus YEL061C, strain CIN8 (second series), stronger effect = lower value 0.0607 | locus YER015W, strain faa2, stronger effect = lower value 0.0634 | locus YER016W, strain bim1, stronger effect = lower value 0.0613 | locus YER111C, strain swi4, stronger effect = lower value 0.0739 | locus YER155C, strain BEM2 (second series), stronger effect = lower value 0.0936 | locus YFR010W, strain ubp6, stronger effect = lower value 0.0802 | locus YGL167C, strain pmr1, stronger effect = lower value 0.0759 | locus YGL173C, strain kem1, stronger effect = lower value 0.0714 | locus YGL227W, strain vid30, stronger effect = lower value 0.0642 | locus YGL240W, strain doc1, stronger effect = lower value 0.0905 | locus YGL253W, strain hxk2, stronger effect = lower value 0.054 | locus YHR013C, strain ard1, stronger effect = lower value 0.122 | locus YHR027C, strain rpn1, stronger effect = lower value 0.0687 | locus YHR030C, strain SLT2, stronger effect = lower value 0.101 | locus YHR079C, strain IRE1, stronger effect = lower value 0.113 | locus YHR142W, strain chs7, stronger effect = lower value 0.0687 | locus YJL092W, strain hpr5, stronger effect = lower value 0.0609 | locus YJL095W, strain BCK1 (second series), stronger effect = lower value 0.0568 | locus YJL095W, strain BCK1, stronger effect = lower value 0.131 | locus YJL115W, strain asf1, stronger effect = lower value 0.0751 | locus YJL129C, strain trk1, stronger effect = lower value 0.0857 | locus YJL154C, strain vps35, stronger effect = lower value 0.0627 | locus YJL164C, strain tpk1, stronger effect = lower value 0.0619 | locus YJL166W, strain qcr8, stronger effect = lower value 0.0694 | locus YJL187C, strain SWE1, stronger effect = lower value 0.0592 | locus YJR066W, strain TOR1, stronger effect = lower value 0.000815 | locus YKL160W, strain elf1, stronger effect = lower value 0.0634 | locus YKR026C, strain gcn3, stronger effect = lower value 0.0638 | locus YKR091W, strain srl3, stronger effect = lower value 0.0604 | locus YLL001W, strain dnm1, stronger effect = lower value 0.059 | locus YLL026W, stronger effect = lower value 0.0586 | locus YLL041C, strain sdh2, stronger effect = lower value 0.063 | locus YLR027C, strain aat2, stronger effect = lower value 0.0578 | locus YLR113W, strain HOG1, stronger effect = lower value 0.216 | locus YLR221C, strain rsa3, stronger effect = lower value 0.0573 | locus YLR258W, strain gsy2, stronger effect = lower value 0.0645 | locus YLR262C, strain YPT6 (second series), stronger effect = lower value 0.0856 | locus YLR320W, strain mms22, stronger effect = lower value 0.0956 | locus YLR342W, strain FKS1, stronger effect = lower value 0.064 | locus YLR357W, strain rsc2, stronger effect = lower value 0.137 | locus YLR370C, strain arc18, stronger effect = lower value 0.0633 | locus YLR384C, strain iki3, stronger effect = lower value 0.0625 | locus YML120C, strain ndi1, stronger effect = lower value 0.0602 | locus YMR058W, strain fet3, stronger effect = lower value 0.0605 | locus YMR125W, strain sto1, stronger effect = lower value 0.0837 | locus YMR129W, stronger effect = lower value 0.061 | locus YMR205C, strain PFK2, stronger effect = lower value 0.0908 | locus YMR231W, strain pep5, stronger effect = lower value 0.0723 | locus YNL071W, strain lat1, stronger effect = lower value 0.0616 | locus YNL183C, strain NPR1, stronger effect = lower value 0.000882 | locus YNL209W, strain ssb2, stronger effect = lower value 0.0674 | locus YNL248C, strain rpa49, stronger effect = lower value 0.0717 | locus YNL322C, strain KRE1 (second series), stronger effect = lower value 0.0685 | locus YNR049C, strain mso1, stronger effect = lower value 0.0592 | locus YOR001W, strain rrp6, stronger effect = lower value 0.0669 | locus YOR070C, strain gyp1, stronger effect = lower value 0.0587 | locus YOR080W, strain dia2, stronger effect = lower value 0.0676 | locus YOR083W, strain WHI5, stronger effect = lower value 0.0633 | locus YOR106W, strain vam3, stronger effect = lower value 0.0654 | locus YOR231W, strain MKK1, stronger effect = lower value 0.108 | locus YOR265W, strain rbl2, stronger effect = lower value 0.0582 | locus YOR270C, strain vph1, stronger effect = lower value 0.0904 | locus YOR290C, strain snf2, stronger effect = lower value 0.0728 | locus YPL051W, strain arl3, stronger effect = lower value 0.0614 | locus YPL078C, strain atp4, stronger effect = lower value 0.0665 | locus YPL106C, strain sse1, stronger effect = lower value 0.102 | locus YPL240C, strain hsp82, stronger effect = lower value 0.058 | locus YPL256C, strain CLN2, stronger effect = lower value 0.118

From PubChem BioAssay AID1159580 (chemical genetic matrix, 2015)
